The values below come from PubChem BioAssay.

Each structure is given as a SMILES string. Several values for one entry are separate records, joined by “and”; a condition that tells them apart may be missing. Equal values may be shown once. Activity calls are given as the source filed them.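 How the source made its calls, unless noted: active means z-score of at least 1.8 in each of two replicates, scored against plate mean and spread of sample wells; inactive means the rest.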

A short description of one test: viability rescue of complex I mutant cybrids, primary screen, cell-based, galactose medium, ATP luminescence (AID 1645843).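 Further: positive z means more ATP and so rescue of galactose-driven cybrid death.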 The conditions noted are these: complex I mutant cybrid cells, 72 h, stronger effect = higher value.
Turning to `CC(C)C(=O)Nc1ccc([N+](=O)[O-])c(C(F)(F)F)c1`, the z-score was -0.565 (inactive) and -0.735 (inactive) and -1.1 (inactive).

Consider `CC(COc1ccccc1)N(CCCl)Cc1ccccc1` (configuration not stated), for which the z-score was -0.605 (inactive) and -1.23 (inactive).

Consider `CCCc1nc2c(C)cc(-c3nc4ccccc4n3C)cc2n1Cc1ccc(-c2ccccc2C(=O)O)cc1`, for which the z-score was 1.57 (inactive) and -0.14 (inactive).

On to `CC(=O)CC(c1ccccc1)c1c(O)c2ccccc2oc1=O` (configuration not stated), for which the z-score is 2.31 (active).

In the case of `NS(=O)(=O)c1cc2c(cc1Cl)NCNS2(=O)=O`, the z-score was 0.29 (inactive) and 0.995 (inactive).

In the case of `CS(=O)(=O)OCCCCOS(C)(=O)=O`, the z-score was 0.925 (inactive).

For the compound `O=C(O)CCCc1ccccc1`, the z-score is -0.305 (inactive) and -0.05 (inactive) and 0.3 (inactive).

`NNCCc1ccccc1`: the z-score is 0.14 (inactive) and 0.22 (inactive) and 0.6 (inactive).

Turning to `CC1Cc2ccccc2N1NC(=O)c1ccc(Cl)c(S(N)(=O)=O)c1` (configuration not stated), the z-score was 0.635 (inactive) and 0.155 (inactive).

As for `CC(C)Cc1ccc(C(C)C(=O)O)cc1` (configuration not stated), the z-score is 0.975 (inactive) and -0.01 (inactive) and 0.46 (inactive).

Consider `N[C@@H]1CONC1=O`, for which the z-score was 0.55 (inactive) and 0.975 (inactive).

With `CCCc1cc(=O)[nH]c(=S)[nH]1`, the z-score is 0.835 (inactive).

Consider `O=C(O)c1cccnc1`, for which the z-score is 0.63 (inactive).

Consider `CC(C[N+](C)(C)C)OC(N)=O` (configuration not stated), for which the z-score is -0.115 (inactive) and 0.415 (inactive) and 0.59 (inactive).

With `N[C@@H](Cc1cc(I)c(Oc2cc(I)c(O)c(I)c2)c(I)c1)C(=O)O`, the z-score is -1.38 (inactive) and -0.805 (inactive).

As to `CC1(C)O[C@@H]2[C@@H](CO[C@@]3(COS(N)(=O)=O)OC(C)(C)O[C@@H]23)O1`, the z-score is -0.1 (inactive).

Take `NNC(=O)c1ccncc1`: the z-score was 0.55 (inactive) and 0.315 (inactive).

A short description of another test: LFS_MB_P medulloblastoma growth inhibition, cell-based, chromothripsis tumors, cisplatin or BGB combos (AID 1671449; in the data active means inhibition above about 80%;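 further: cells exposed for 96 hours; 0% = vehicle DMSO and 100% = killing by high DMSO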). The conditions noted are these: LFS_MB_P medulloblastoma cells, at 0.5 µM, stronger effect = higher value.
Turning to `CC(=O)OCC(CCn1cnc2cnc(N)nc21)COC(C)=O`, the inhibition was -15.4% (inactive).

On to `S=c1nc[nH]c2nc[nH]c12`, for which the inhibition is -16.7% (inactive) and -25.3% (inactive) and -23.4% (inactive).

As to `COc1c(N2CCNC(C)C2)c(F)cc2c(=O)c(C(=O)O)cn(C3CC3)c12` (configuration not stated), the inhibition is -20.5% (inactive) and -4.2% (inactive).

Consider `CC1COc2c(N3CCN(C)CC3)c(F)cc3c(=O)c(C(=O)O)cn1c23` (configuration not stated), for which the inhibition is -15.2% (inactive) and -4.35% (inactive) and -7.1% (inactive).

Regarding `O=C1c2c(O)ccc(O)c2C(=O)c2c(NCCNCCO)ccc(NCCNCCO)c21`, the inhibition is -22.5% (inactive).

For the compound `CS(=O)(=O)OCCCCOS(C)(=O)=O`, the inhibition is -1.82% (inactive) and -6.92% (inactive).

For the compound `O=C(O)CCCc1ccccc1`, the inhibition was -32.4% (inactive).

The same test, now with this note: LFS_MB_P medulloblastoma cells, measured here: combination with BGB IC20, at 0.005 µM.
`CC(=O)OCC(CCn1cnc2cnc(N)nc21)COC(C)=O`: the inhibition is -4.33%.

In the case of `S=c1nc[nH]c2nc[nH]c12`, the inhibition is -9.64% and 14% and 16.4%.

As to `COc1c(N2CCNC(C)C2)c(F)cc2c(=O)c(C(=O)O)cn(C3CC3)c12` (configuration not stated), the inhibition was 17.2% and 22.3%.

Take `CC1COc2c(N3CCN(C)CC3)c(F)cc3c(=O)c(C(=O)O)cn1c23` (configuration not stated): the inhibition is -17.1% and -18.6% and 40.6%.

In the case of `O=C1c2c(O)ccc(O)c2C(=O)c2c(NCCNCCO)ccc(NCCNCCO)c21`, the inhibition was -15.5%.

For `CS(=O)(=O)OCCCCOS(C)(=O)=O`, the inhibition was -22.1% and -20.3%.

In the case of `O=C(O)CCCc1ccccc1`, the inhibition is -18.8%.

The test is the same for the next values; noted with them: LFS_MB_P medulloblastoma cells, measured here: combination with BGB IC40, at 0.005 µM.
For `CC(=O)OCC(CCn1cnc2cnc(N)nc21)COC(C)=O`, the inhibition was -16.3%.

With `S=c1nc[nH]c2nc[nH]c12`, the inhibition was -23.4% and -1.54% and -20.6%.

As for `COc1c(N2CCNC(C)C2)c(F)cc2c(=O)c(C(=O)O)cn(C3CC3)c12` (configuration not stated), the inhibition was 3.24% and -1.74%.

For `CC1COc2c(N3CCN(C)CC3)c(F)cc3c(=O)c(C(=O)O)cn1c23` (configuration not stated), the inhibition was -34.5% and 8.51% and 11.7%.

Regarding `O=C1c2c(O)ccc(O)c2C(=O)c2c(NCCNCCO)ccc(NCCNCCO)c21`, the inhibition was -3.49%.

Take `CS(=O)(=O)OCCCCOS(C)(=O)=O`: the inhibition was -24.6% and 29.3%.

Turning to `O=C(O)CCCc1ccccc1`, the inhibition was -12.3%.

The test is the same for the next values; noted with them: LFS_MB_P medulloblastoma cells, measured here: combination with BGB IC40, at 0.05 µM.
`CC(=O)OCC(CCn1cnc2cnc(N)nc21)COC(C)=O`: the inhibition is -21.9%.

For the compound `S=c1nc[nH]c2nc[nH]c12`, the inhibition is -13.7% and 4.76% and 13.1%.

In the case of `COc1c(N2CCNC(C)C2)c(F)cc2c(=O)c(C(=O)O)cn(C3CC3)c12` (configuration not stated), the inhibition is -33% and 5.75%.

Turning to `CC1COc2c(N3CCN(C)CC3)c(F)cc3c(=O)c(C(=O)O)cn1c23` (configuration not stated), the inhibition was -33.9% and 2.31% and 36%.

On to `O=C1c2c(O)ccc(O)c2C(=O)c2c(NCCNCCO)ccc(NCCNCCO)c21`, for which the inhibition is -28%.

In the case of `CS(=O)(=O)OCCCCOS(C)(=O)=O`, the inhibition was -40.6% and 3.42%.

In the case of `O=C(O)CCCc1ccccc1`, the inhibition is -22.2%.

The same test, now with this note: LFS_MB_P medulloblastoma cells, measured here: combination with cisplatin, at 0.5 µM, stronger effect = higher value.
With `CC(=O)OCC(CCn1cnc2cnc(N)nc21)COC(C)=O`, the inhibition is -33%.

As to `S=c1nc[nH]c2nc[nH]c12`, the inhibition is -46.7% and -35.2% and -28.2%.

In the case of `COc1c(N2CCNC(C)C2)c(F)cc2c(=O)c(C(=O)O)cn(C3CC3)c12` (configuration not stated), the inhibition was -33.3% and -6.41%.

With `CC1COc2c(N3CCN(C)CC3)c(F)cc3c(=O)c(C(=O)O)cn1c23` (configuration not stated), the inhibition was -16.9% and 6.16% and -20.4%.

As for `O=C1c2c(O)ccc(O)c2C(=O)c2c(NCCNCCO)ccc(NCCNCCO)c21`, the inhibition is -39.3%.

For `CS(=O)(=O)OCCCCOS(C)(=O)=O`, the inhibition was 1.85% and -16.8%.

Consider `O=C(O)CCCc1ccccc1`, for which the inhibition is -35%.
